35 molecules from ChEMBL document CHEMBL3988442, “University of Dundee, Small-Polar-MMV Screening Library” (2021) can be followed below.

Each structure is given as a SMILES string. About 13,000 (27%) of roughly 48,000 compounds showed an effect of 50% or more. This is one part of the list.

In the experiment the test system is Wolbachia pipientis. Nature of the experiment: Anti-Wolbachia Cell-Based Screen. Type of experiment: functional. More on the design: scale not given: in the data most compounds retested in dose-response had high values. Conditions: 5 µM.
For the molecule `O=C(c1[nH]nc2c1CCCC2)N1CCC(OCCN2CCCCC2)C1` (stereo not given), the “Percent Effect” value amounted to 5.05%. Take `Cc1occc1C(=O)N1CCC2(CC1)CC(c1cccnc1)C(=O)N2C` (stereo not given): the “Percent Effect” value is recorded as -9.568%.

For the molecule `COCC1CN(Cc2ccsc2)Cc2nn(C)cc21.O=C(O)C(F)(F)F` (stereo not given), the “Percent Effect” value is given as 2.999%.

Take `Cc1noc(C)c1C(=O)NCCN1CCN(S(C)(=O)=O)CC1`: the “Percent Effect” value was 1.414%.

As to `COc1cccc(CCNC(=O)c2ccc(=O)n(C)c2)c1`, the “Percent Effect” value is given as 11.31%. In the case of `CC(C)c1cc(NC2CCCN(C(=O)c3cccs3)C2)ncn1` (stereo not given), the “Percent Effect” value worked out at -8.38%. In the case of `O=C(CN1CCNC1=O)NCc1ccc2sccc2c1`, the “Percent Effect” value turned out to be 117.7%. In the case of `CC(C)(C)Nc1c(C2CCCN(C(=O)C3CC3)C2)nc2ccccn12.Cl` (stereo not given), the “Percent Effect” value is 97.63%. Next, `CN(C)c1ncc(-c2ccc(NC(=O)[C@@H]3CCCCN3)cc2)cn1`: 109.4%; `Cc1noc(C[C@@H]2COC[C@H]3CN(S(=O)(=O)C4CC4)C[C@@H]23)n1`: 6.683%. As to `Cc1nnc(CN(C)CCc2nc(-c3cccc(Cl)c3)no2)n1C`, the “Percent Effect” value is -15.48%. Regarding `O=c1[nH]c(-c2ccc(Cl)cc2)nc2c1CCNC2`, the “Percent Effect” value is -17.05%.

Turning to `Cc1ocnc1C(=O)N1CCN(Cc2ccccc2)[C@@H]2CS(=O)(=O)C[C@@H]21`, the “Percent Effect” value stood at -1.53%. As for `COC(=O)c1cc(C(=O)N2CCc3ccc(F)cc3C2C)ccn1` (stereo not given), the “Percent Effect” value is on record as -4.117%. Turning to `COCc1nc(CN2CC(C)(c3ccccc3)CCC2=O)no1` (stereo not given), the “Percent Effect” value was 5.849%.

`COc1cccc(-c2n[nH]c3c2CN(C(=O)c2oc(C)cc2C)CC3)c1`: the “Percent Effect” value is listed as 3.438%. `CC1CCCN(C(=O)CNC(=O)c2ccoc2)C1` (stereo not given): the “Percent Effect” value is recorded as 104.6%. As to `Cc1nnc([C@@H]2C[C@H]3CN(C(=O)c4sccc4C)C[C@H]3O2)[nH]1`, the “Percent Effect” value is -0.8336%. For `CCCOC1CCCN(c2nc(COC)nc3c2cnn3C)C1` (stereo not given) the value was 118.8%; for `O=C(c1ccc(-n2cnnc2)cc1Cl)N1CCCC2(CCNC2)C1` (stereo not given), -4.992%; for `COc1cccc(N2CCN(Cc3nccn3C(C)C)CC2=O)c1`, 98.08%.

Turning to `Cc1nc(C)n(CC2CCCN(CCOc3cccc(C#N)c3)C2)n1` (stereo not given), the “Percent Effect” value is -2.683%. Take `Cc1cc(=O)n(CC(=O)NCC2CCCO2)c(-c2ccc(F)cc2)n1` (stereo not given): the “Percent Effect” value was 12.17%.

With `OC1CCCOC12CCN(c1ncccn1)CC2` (stereo not given), the “Percent Effect” value was 8.98%. Regarding `CCCn1cc(C(=O)NC2CCN(CC(=O)NC3CC3)CC2)c(C)n1`, the “Percent Effect” value is on record as -20.41%. As for `CNC(=O)C1CC2(CCN(C(=O)c3csnn3)CC2)c2ccccc21` (stereo not given), the “Percent Effect” value is listed as -5.077%.

Regarding `CCOC(C)c1nc(CN2CCN(c3ncc(C)cn3)CC2)cs1` (stereo not given), the “Percent Effect” value is 0.6685%. With `COCCN1CCC(Cc2cncc(-c3ccc(C(=O)O)cc3)n2)CC1`, the “Percent Effect” value came to 112%. Turning to `CN(C)C(=O)N1CCC(c2nc3ccc(N4CCCC4)cn3n2)CC1.O=C(O)C(F)(F)F`, the “Percent Effect” value is on record as -5.461%. As for `CC(C)c1cc(C(=O)N2CCCN(CCCc3ccccc3)CC2)[nH]n1`, the “Percent Effect” value is 0.07047%.

For the molecule `Cc1nccn1-c1ccc(NC(=O)C2CCCN2CC2CC2)cc1` (stereo not given), the “Percent Effect” value stood at 11.95%. Take `CSc1ccc(NS(=O)(=O)c2cnn(C)c2)cn1`: the “Percent Effect” value was -3.394%.

As for `Nc1nccnc1CC1CCCN(Cc2c[nH]c3ccccc23)C1` (stereo not given), the “Percent Effect” value came to 102%. Turning to `CCn1cc(NC(=O)NCC(O)COc2cccc(F)c2)cn1` (stereo not given), the “Percent Effect” value is -10.6%. Regarding `c1ccc(-c2nc(CCNCc3cccnc3)co2)cc1`, the “Percent Effect” value stood at 108.2%.
